The sample as a whole holds a higher share of hits than the screen did.
IL-1B inflam inh – qHTS for Inhibitors of Inflammasome Signaling: IL-1-beta AlphaLISA Primary Screen; activity change, % at 57.5 µM; 360,000 compounds, 4.7% hits; AID 743279, 2014; THP-1 LPS/ATP IL-1B secretion, AlphaLISA, 16 h; hits give low values; in the data active = activity change below about -50%; inconclusive = mostly about -30% to -49%
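Secreted IL-1B measured by AlphaLISA bead assay after 16 h compound exposure of THP-1 cells; compounds (final up to 57.5 uM) added 1 h before LPS (250 ng/mL) and ATP (1.25 mM) stimulation; lower signal means less secretion.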
HT1080 IDH1KD tx – qHTS for induction of synthetic lethality in tumor cells producing 2HG: qHTS for the HT-1080-IDH1KD cell line | 360,000 compounds, 2% hits | Potency, µM (series often up to 46.1 µM), inactives show at the top dose activity, negative = toxicity, actives largely listed as cytotoxic | HT-1080 IDH1 knockdown viability, ATP luminescence, 48 h | AID 686971, 2013;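 also: potency is read from the fitted curve at half-maximal effect; 0% = DMSO wells and -100% = cell-free medium wells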
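Using the IDH1-knockdown HT-1080 line run in the same batch and compound series as the NT line, viability after 48 h at 37 °C was determined by CellTiter-Glo luminescence and expressed as % activity.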
DT40 TDP1 no CPT – qHTS for Inhibitors of human tyrosyl-DNA phosphodiesterase 1 (TDP1): qHTS in cells in absence of CPT; DT40 Tdp1-/- hTDP1 cells, no CPT, ATP luminescence, 48 h; Potency, µM (titrated, usually from 46.2 µM), inactives show at the highest dose activity change, negative = growth inhibition, actives largely listed as inhibitors; 420,000 compounds, 15% hits; AID 686978, 2013; also: potency is read from the fitted curve at half-maximal effect; nearly all actives have a fitted effect of over 55% in size
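Compound effects on proliferation are scored in DT40 Tdp1-/-;hTDP1 cells in the absence of CPT. ATP levels (CellTiter-Glo luminescence) are recorded after a ≥48 hr, 37 °C incubation.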
ALOX12 inh – Primary qHTS assay for inhibitors of human arachidonate 12S-lipoxygenase (ALOX12): Round 2; purified 12hLO, xylenol orange hydroperoxide absorbance; 580,000 compounds, 1.1% hits; Polyunsaturated fatty acid lipoxygenase ALOX12 (Homo sapiens), P18054; Potency, µM (top dose mostly 108 µM), for the others: top-dose activity change, negative = inhibition, usual class: inhibitors; also: potency is read from the fitted curve at half-maximal effect
Target sequence (P18054 whole entry, looked up): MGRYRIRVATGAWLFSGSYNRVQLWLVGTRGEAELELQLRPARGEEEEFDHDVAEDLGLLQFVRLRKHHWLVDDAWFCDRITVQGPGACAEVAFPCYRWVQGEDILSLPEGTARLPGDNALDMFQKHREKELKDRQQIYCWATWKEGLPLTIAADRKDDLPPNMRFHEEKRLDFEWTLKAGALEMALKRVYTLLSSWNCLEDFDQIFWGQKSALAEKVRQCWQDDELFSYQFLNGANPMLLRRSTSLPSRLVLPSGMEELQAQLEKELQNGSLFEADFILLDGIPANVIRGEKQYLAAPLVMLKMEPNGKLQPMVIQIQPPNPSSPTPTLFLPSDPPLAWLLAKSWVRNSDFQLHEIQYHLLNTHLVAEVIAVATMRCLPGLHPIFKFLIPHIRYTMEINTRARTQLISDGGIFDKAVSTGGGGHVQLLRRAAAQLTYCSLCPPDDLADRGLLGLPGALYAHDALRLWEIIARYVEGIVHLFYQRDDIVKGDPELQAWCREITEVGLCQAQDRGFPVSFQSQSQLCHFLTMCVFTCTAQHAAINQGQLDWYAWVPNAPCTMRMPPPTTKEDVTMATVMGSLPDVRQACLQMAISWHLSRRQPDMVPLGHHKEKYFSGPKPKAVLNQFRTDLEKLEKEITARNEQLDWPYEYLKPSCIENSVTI
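Purified human 12hLO at 150 nM in 25 mM Hepes, 0.01% Triton X-100, pH 7.0, preincubated 15 min at room temperature with compound. Reaction started with 40 uM arachidonic acid, 30 min at room temperature. Hydroperoxide measured by Fe-xylenol orange, 573/405 nm absorbance ratio.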
DT40 TDP1 CPT – qHTS for Inhibitors of human tyrosyl-DNA phosphodiesterase 1 (TDP1): qHTS in cells in presence of CPT. chicken DT40 Tdp1-/-;hTDP1 cells + 20 nM CPT, ATP luminescence, 48 h. Potency, µM (highest dose often 46.2 µM), for inactives: top-dose activity change, negative = growth inhibition, actives largely listed as inhibitors. 420,000 compounds, 12% hits; also: potency is read from the fitted curve at half-maximal effect; nearly all actives have a fitted effect of over 55% in size
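Chicken DT40 Tdp1-/- cells complemented with human TDP1, 400 cells/well, exposed to compounds plus 20 nM camptothecin for at least 48 h at 37 C; viability read as ATP content by CellTiter-Glo luminescence.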
HT1080-NT tox – qHTS for induction of synthetic lethality in tumor cells producing 2HG: qHTS for the HT-1080-NT fibrosarcoma cell line; HT-1080-NT fibrosarcoma viability, CellTiter-Glo ATP luminescence, 48 h; 360,000 compounds, 1.6% hits; AID 686970, 2013; Potency, µM (doses to about 46.1 µM), without a hit: at the highest dose activity, negative = less viability, actives largely listed as cytotoxic;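 also: NT is the 2HG producing partner of a matched IDH1 knockdown line; potency is read from the fitted curve at half-maximal effect; 0% = DMSO-treated cells and -100% = media-only wells without cells; nearly all actives have a fitted effect of over 55% in size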
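Compounds were tested in concentration-response format on HT-1080-NT cells for 48 hours at 37 degrees C. Cell viability came from CellTiter-Glo luminescence; curves were classified by r2, response magnitude and activity.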
Numbers without * were called inactive; ? = inconclusive; . = no result given; [ ] = another dose, or the depositor's remark. Unless noted, calls follow the shape of the dose curve; as a rule, active = well fitted curve in the direction sought with a large enough effect; inconclusive = small, poorly fitted or top-dose-only effect, or another doubt; inactive = no such curve, though single readings can be large; an effect the other way counts as inactive or inconclusive. Unless noted, % is scaled to controls: 0 for no effect and ±100 for the full control effect.

SMILES	IL-1B inflam inh	HT1080 IDH1KD tx	DT40 TDP1 no CPT	ALOX12 inh	DT40 TDP1 CPT	HT1080-NT tox
COc1ccc(C2c3ccc(O)cc3Oc3ncn(CCN4CCOCC4)c(=N)c32)cc1OC (stereo unspecified)	?	-7.2%	-11.7%	2.7%	-24.6%	11.0%
CC1Cc2nc(SCC(=O)NCc3ccccc3)n(Cc3ccccc3)c(=O)c2S1 (stereo unspecified)	?	-2.6%	?	14.4%[57.4 µM]	?	0.6%
Cc1ccc(CNCCC2=CCCCC2)o1	.	.	.	-0.9%	.	.
O=C(c1cccc(F)c1)N1CCC[C@@]2(CCN(c3cccc(-c4ccccc4)c3)C2)C1	.	.	20.6µM*	0.7%[57.4 µM]	20.6µM*	.
O=C1CO[C@H]2CN(Cc3ccc(F)c(F)c3)C[C@H]2N1Cc1ccccn1	.	.	.	7.8%[176 µM]	.	.
Cc1ccc(S(=O)(=O)Cc2sc3ccccc3[n+]2C)cc1	10.7	-1.0%	?	?	-24.6%	10.4%
Cc1ccc(S(=O)(=O)N(CCc2ccccc2)CC(=O)Nc2ccccc2C)cc1	.	.	.	-1.9%	.	.
CCN(CC(=O)Nc1c(F)cccc1F)C(=O)c1ccc(NC(=O)CC2SC(N3CCCC3)=NC2=O)cc1 (stereo unspecified)	6.9	4.0%	-17.8%	?	3.6%	4.0%
Brc1ccc(CSc2nnc(-c3cnccn3)n2Cc2ccco2)cc1	5.6	-0.3%	14.6µM*	-18.8%	?	5.5%
COCC(C)n1c(SCc2cc(C(=O)OC)c(C)o2)nc2ccccc2c1=O (stereo unspecified)	-12.6	-13.2%	5.8µM*	-7.5%	4.11µM*	-18.6%
CCOC(=O)[C@]12CCC=C1N(Cc1ccc3c(c1)OCO3)C(=O)[C@H](CC(=O)NCc1cccc(C(F)(F)F)c1)C2	-7.5	?	23.1µM*	-9.6%	20.6µM*	?
O=C(CN1CCCC1=O)N1CCC(N2CC(OCC3CC3)C23CCCCC3)CC1 (stereo unspecified)	.	.	.	15.4%	.	.
COc1cccc(NC(=O)C2=C(C)C(=O)OC23CCN(C(C)=O)CC3)c1	.	.	-4.5%	0.0%	-1.1%	.
COc1ccc(-c2nnc(SCC(=O)Nc3cccc(C(F)(F)F)c3)nc2-c2ccc(OC)cc2)cc1	.	.	18.4µM*	-23.4%	?	.
O=C(Nc1ccccc1Oc1ccccc1)c1cc([N+](=O)[O-])ccc1Cl	-4.5	-6.9%	?	?	16.4µM*	-8.9%
COC(=O)c1ccc(CSc2nc3ccccc3c(=O)n2Cc2ccco2)o1	2.9	-10.6%	16.4µM*	-2.4%	23.1µM*	?
O=C(ONc1ccc(N=NC(=O)c2ccccc2O)cc1)c1ccccc1	38.8	1.84µM*	6.51µM*	?	7.31µM*	2.31µM*
COc1cc(C(=O)N2CCC(CC(=O)NCCN3CCCCCC3)CC2)cc(OC)c1OC	.	.	.	-8.3%	.	.
CN(C)C(=O)c1ccc(S(=O)(=O)NCc2ccc(Cl)cc2)s1	.	.	?	-11.5%	?	.
COc1ccc(/C=C/C(=O)/C=C/c2ccc(OC)cc2)cc1	.	.	.	-10.4%	.	.
COc1cc(NC(=O)c2cc(Cl)ccc2Cl)ccc1-c1cc2ccccc2oc1=O	-15.0	-25.6%	-27.9%	21.4%	?	5.6%
Cc1nc2ccc(S(=O)(=O)Nc3ccccc3C)cc2s1	12.1	?	18.4µM*	17.3%	?	?
Cc1ccc(Sc2ccc(NC(=O)c3cc(C)ccc3C)cc2)c(C)c1	.	.	.	-0.7%	.	.
